Bioassay records (PubChem BioAssay)
A selection: hits, their analogues and other compounds. The true share with any hit is near 6.1%.
D1 potentiator: enhances dopamine response at the human D1 receptor | HEK293 TREx D1 cells, calcium flux, dopamine EC20 potentiation | potentiation, % at 10 µM | P21728 | actives 0.036% (n = 360,000) | AID 504651; in the data active = potentiation above about 30%; also: 0% is about no effect
D3 antag: blocks the human D3 dopamine receptor; D3R cells, DiscoveRx beta-arrestin luminescence, antagonist mode; hits give low values; max response, negative = inhibition, %; actives 2.5% (n = 360,000); AID 652054; in the data active = max response below about -50%; inconclusive = no clear call, values can overlap the other calls; also: % is scaled to controls: 0 for no effect and ±100 for the full control effect
Target sequence (P35462 whole entry, looked up): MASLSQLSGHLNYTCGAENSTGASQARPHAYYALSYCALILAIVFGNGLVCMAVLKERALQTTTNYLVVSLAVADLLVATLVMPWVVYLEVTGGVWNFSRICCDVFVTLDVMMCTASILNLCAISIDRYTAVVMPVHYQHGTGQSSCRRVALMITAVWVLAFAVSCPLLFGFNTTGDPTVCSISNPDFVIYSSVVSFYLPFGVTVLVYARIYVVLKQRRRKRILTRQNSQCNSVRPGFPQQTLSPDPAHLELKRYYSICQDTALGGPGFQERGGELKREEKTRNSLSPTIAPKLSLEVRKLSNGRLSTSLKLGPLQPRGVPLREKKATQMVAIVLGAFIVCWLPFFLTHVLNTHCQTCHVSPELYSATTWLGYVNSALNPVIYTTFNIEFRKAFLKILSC
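Cells expressing the human receptor were seeded at 1500 cells/well, incubated overnight at 37 degrees C in 5% CO2, then exposed to library compounds with dopamine controls for 90 minutes at 37 degrees C before luminescent detection.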
D1 ag: agonists of human D1 dopamine receptor; P21728; HEK293 T-REx D1 cells, calcium flux, agonist mode; activation, % at 2 µM; actives 1% (n = 360,000); AID 504660; in the data active = activation above about 30%; also: 0% is about no effect
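Inducible HEK293 T-REx D1 cells, force-coupled to calcium signalling, were plated at 4000 cells/well with tetracycline and held overnight at 30 C. After no-wash calcium dye loading, compound-evoked calcium rise over 180 s flagged agonists.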
DRD3 agonist: D3 dopamine receptor (human) agonism. P35462. D3R DiscoveRx beta-arrestin cells, luminescence, 90 min. max activation, %. actives 0.58% (n = 410,000); in the data active = max activation above about 30%; also: 0% is about no effect
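Cells at 1500/well, incubated overnight, then treated with pinned compounds (dopamine as control) for 90 min at 37 degrees C. DiscoveRx reagent added for 30 - 60 minutes at room temperature; luminescence read.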
D1 antagonist: antagonists of human D1 dopamine receptor; P21728; activity change, negative = inhibition, % at 10 µM; AID 504652; actives 3.2% (n = 360,000); HEK293 TREx D1 cells, calcium flux, dopamine EC80; hits give low values; in the data active = activity change below about -30%; also: % is scaled to controls: 0 for no effect and ±100 for the full control effect
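Allosteric or orthosteric antagonism assessed as attenuation of the calcium response to EC80 dopamine, added 180 s after compound, in induced HEK293 Trex D1 cells loaded with no-wash calcium dye.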
* marks the source's active call; other numbers are inactive results; ? = inconclusive; . = no result shown.

SMILES | D1 potentiator | D3 antag | D1 ag | DRD3 agonist | D1 antagonist
CSCC[C@H](NC(=O)c1cccc([N+](=O)[O-])c1C)c1nc2ccccc2[nH]1 | -5 | ? | 0 | -9 | -3
O=C(CSc1nnc(CCCN2C(=O)c3cccc4cccc(c34)C2=O)n1-c1ccccc1)N1CCCCC1 | -7 | -8 | 3 | -1 | -79*
COc1cc2c(cc1OC)CN(Cc1ccc(C)cc1)CC2 | -6 | -80* | -1 | -10 | -8
C=CCC[C@H](Cc1ccc(F)cc1)C(=O)OC[C@H](Cc1c[nH]c2ccccc12)NC(=O)[C@H](CC=C)CC(=O)N(CCO)Cc1ccccc1 | . | 0 | . | -6 | .
Cc1cc(Cl)ccc1OCc1cc(=O)n2c3c(sc2n1)CCCC3 | 1 | . | 3 | 11 | -31*
COc1cc(/C=C2\CCCc3c2nc2ccccc2c3C(=O)O)cc(Br)c1O | . | -10 | 9 | 1 | -5
CCOCC(=O)Nc1c(C(=O)OCC)oc2ccccc12 | -6 | 16 | 1 | 0 | 25
S=C(NCc1ccncc1)Nc1ccc(Cl)c(Cl)c1 | -12 | 1 | 23 | 0 | -36*
COC(=O)c1ccc(=O)n(Cc2ccco2)c1 | -8 | 3 | -3 | -5 | 4
COC(=O)C1=C(C)NC(=O)CC1c1ccccc1F (centres undefined) | -7 | 7 | 0 | -1 | -18
Cc1c(NC(=O)c2ccc(-c3cccc([N+](=O)[O-])c3)o2)c(=O)n(-c2ccccc2)n1C | 0 | -1 | 0 | 5 | -9
Cc1cc(C)c(S(=O)(=O)N2CCCCC2)cc1N(C)S(=O)(=O)c1ccc(Cl)cc1 | 4 | 5 | 3 | -5 | -31*
COC(=O)N/N=C/c1cc([N+](=O)[O-])cc(Br)c1O | -3 | -98* | 2 | -15 | 6
COc1ccc(CNCc2cc(C)c(OC)cc2C)c(OC)c1 | -4 | -12 | 30* | -22 | -2
CCOc1ccc(-n2c(SCC(=O)O)nc3sc4c(c3c2=O)CCCC4)cc1 | -3 | -10 | 1 | 4 | 5
COc1ccc2c(c1)c(CC(=O)OCC(N)=O)c(C)n2C(=O)c1ccc(Cl)cc1 | -4 | 0 | 0 | 1 | 0
CCC(=O)Nc1ccc(N2CCCCC2)c(C(=O)Nc2ccccc2C)c1 | -10 | -29 | -3 | 2 | 11
c1cnc(N2CCN(c3ncnc4c3oc3ccccc34)CC2)nc1 | -2 | . | 4 | . | -1
C[C@@H]1CN([C@H](C)CO)C(=O)CCCn2cc(nn2)CO[C@H]1CN(C)C(=O)c1ccncc1 | . | -11 | . | -6 | .
C[C@H](CO)N1C[C@H](C)[C@@H](CN(C)S(C)(=O)=O)Oc2ccc(NC(=O)C3CC3)cc2C1=O | . | 36 | . | 4 | .
O=C(CN1CCN(Cc2ccccc2)CC1)NC(=O)NC1CCCCC1 | 1 | -2 | 1 | -1 | 14
O=C1CCN(Cc2cccnc2)CCN1[C@H](CO)Cc1ccccc1 | -1 | -67* | 1 | -31 | -5
O=C(Cc1ccccc1)Nc1nc(-c2cccs2)cs1 | -8 | 15 | 4 | 0 | -31*
COc1c2ccc(C(=O)NCCCCc3ccccc3)cc2nn1C | -8 | 0 | 3 | 3 | -35*
NC(=O)c1cc2ccc(O)cc2oc1=NCc1ccccc1 | -8 | 21 | 150* | 5 | -17
SMILES | D1 potentiator | D3 antag | D1 ag | DRD3 agonist | D1 antagonist
CN(C)CCCN(C(=O)c1ccco1)c1nc(-c2ccc(Cl)cc2)cs1 | -6 | ? | 33* | -17 | -42*
COc1cccc(Nc2nc(C#N)nc(NC3CCCC3)n2)c1 | 0 | . | 5 | . | -33*
O=C1/C(=C\c2cc(Cl)c(O)c(Cl)c2)SC(=S)N1Cc1ccccc1 | -9 | -24 | 412* | 22 | -85*
O=C(NCc1cccc(C(F)(F)F)c1)c1[nH]c(C(F)(F)F)nc1-c1ccccc1 | . | -63* | . | -10 | .
CCCCCCSc1cc(-c2nc3cc(C)ccn3c2NC2CCCCC2)ccc1OC | 6 | 0 | 0 | 12 | 17
CCCCOc1ccc(C(=O)NNC(=S)NC(=O)CC)cc1 | -3 | ? | 14 | 1 | 10
OC(CNCC1CCCO1)Cn1c2ccccc2c2ccccc21 (centres undefined) | -4 | ? | 11 | -14 | 1
O=C1C(O)CCN1Cc1ccccc1 (centres undefined) | . | -5 | . | 1 | .
CCCN1CCN(CCCNC(=O)c2cnn(-c3ccc(F)cc3)c2-n2cccc2)CC1 | -2 | . | 1 | -16 | 5
Cc1ccc(Nc2nc(CSc3nnnn3-c3ccccc3)cs2)cc1 | -3 | 1 | 1 | 2 | 5
Cc1cc(=O)n2c(C(=O)Nc3ccc(F)c(Cl)c3)c(C(=O)Nc3cccc(C)c3C)sc2n1 | 0 | . | 2 | 0 | 1
CCCCOc1ccc(S(=O)(=O)NC(=O)C2(C)CCN2C(=O)Cc2ccccc2Cl)cc1 (centres undefined) | . | -8 | . | -20 | .
Cc1ccc(C2=NN(C(=O)CN3C(=O)c4ccccc4S3(=O)=O)C(c3ccco3)C2)cc1 (centres undefined) | -6 | -5 | 1 | -1 | -76*
O=C(CNC(=O)c1cccc(F)c1)N/N=C/c1cc(Br)ccc1OC(=O)/C=C/c1ccco1 | -3 | -25 | 3 | -7 | 0
Cc1ccc(C(=O)NC(C#N)=C(Cl)Cl)cc1 | -7 | -61* | -1 | -8 | -24
Cc1csc2c(N3CCN(C(=S)Nc4ccc(F)cc4F)CC3)ncnc12 | -7 | 17 | 40* | 19 | -42*
COc1ccc(N(C(=O)c2ccco2)S(=O)(=O)c2cccc([N+](=O)[O-])c2)cc1 | -9 | -23 | 1 | -4 | -20
COc1ccc(-c2cn[nH]c2C)cc1 | 0 | 12 | -1 | 6 | -37*
COc1ccc(NC(=S)NC(NC(=O)/C=C/c2ccccc2)C(Cl)(Cl)Cl)cc1 (centres undefined) | -1 | -69* | 3 | -7 | -10
COc1ccc(S(=O)(=O)N2CCN(CCOc3ccc(Br)cc3)CC2)cc1OC | -3 | 8 | 4 | 0 | -9
Cn1nc(C(F)(F)F)c(-c2cccc(C(F)(F)F)c2)c1NC(=O)Nc1ccc(F)cc1 | -2 | 0 | 17 | -6 | -31*
CCOc1ccccc1NC(=O)CCNC(=O)C1CCN(S(=O)(=O)c2ccccc2)CC1 | . | 15 | . | 2 | .
CC(C)CC(NC(=O)C1CCC(C)CC1)C(=O)Nc1ccccn1 (centres undefined) | -7 | 2 | 0 | -3 | -32*
CCCCCCSc1cc(-c2nc3cnccn3c2NCc2ccccc2)ccc1OC | 3 | 131 | 1 | 51* | 11
